The text below walks through data of PubChem BioAssay (EPA / NIEHS).

Inconclusive results are not listed. The source made the active and inactive calls. Rule for the calls, unless noted: active = hit-call score of the fitted dose curve at least 0.9, where 1 is the maximum; inactive = score below 0.9.

Read-out in test [1]: Monokine induced gamma interferon (MIG), CXCL9 (gene 4283)
The test is described as follows: BSK_3C_MIG: BioMAP Diversity Plus: 3C Assay for Monokine induced gamma interferon (MIG) Biomarker Activity (AID 2283021).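 For AC50: MIG protein level measured by immunoassay in the treated endothelial cultures.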 The conditions noted are these: primary human endothelial cells (HUVEC); actives raise or lower the signal. Put shortly: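 Primary human umbilical vein endothelial cells in the 3C system were exposed to chemical for 24 h, after which MIG was quantified by ELISA. Activity was fitted bidirectionally against DMSO as negative control and baseline.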

Test [2] concerns the target human Vitamin D Receptor (VDR), VDR (gene 7421) (UniProt P11473). The test is described as follows: ATG_VDR_TRANS: Attagene TRANS-FACTORIAL HepG2 Assay for human Vitamin D Receptor (VDR) (AID 2283022; active = hit-call score of the fitted dose curve at least 0.9, where 1 is the maximum). In outline: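 HepG2 cells were transiently transfected with multiple GAL4-UAS reporter units, so signal reflects exogenous chimeric receptor-Gal4 activity. After 24 h compound exposure, reporter mRNA was measured by RT-PCR, fluorescent labelling and capillary electrophoresis, fitted for gain of signal versus DMSO.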

Test [3] is described as follows: BSK_3C_SRB: Viability Assessment in the BioMAP Diversity Plus: 3C Assay (AID 2283023).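 Note: fitted both ways against DMSO so a hit may be signal rise or drop.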 The conditions noted are these: primary human endothelial cells (HUVEC). Put shortly:
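Primary human umbilical vein endothelial cells in the 3C system were read 24 h after compound dosing. Total protein was stained with 0.1% sulforhodamine B after 10% TCA fixation and read at 560 nm, with bidirectional fitting against DMSO as baseline.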

Read-out in test [4]: Matrix Metallopeptidase 1 (MMP1), MMP1 (gene 4312)
Briefly: BSK_BE3C_MMP1: BioMAP Diversity Plus: BE3C Assay for Matrix Metallopeptidase 1 (MMP1) Biomarker Activity (AID 2283024). The settings on record: primary human bronchial epithelial cells; actives raise or lower the signal. Put shortly: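 Primary human bronchial epithelial cells were dosed with test chemicals, and MMP1 levels were measured by ELISA 24 h later. Data were fitted bidirectionally against DMSO as the negative control and activity baseline.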

Test [5] is described as follows: BSK_3C_Vis: BioMAP Diversity Plus: 3C Assay for Morphology Visualization (AID 2283025).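 Note: fitted both ways so gain or loss versus DMSO counts.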 The settings on record: primary human endothelial cells (HUVEC). In outline:
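Human umbilical vein endothelial cells in the 3C system were imaged by light microscopy 24 h after chemical dosing to record cell morphology. Activity was fitted bidirectionally against DMSO as negative control and baseline; the endpoint serves as a background control.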

Read-out in test [6]: Pselectin, SELP (gene 6403)
The test is described as follows: BSK_4H_Pselectin: BioMAP Diversity Plus: 4H Assay for Pselectin Biomarker Activity (AID 2283026). The settings on record: primary human endothelial cells (HUVEC); actives raise or lower the signal. In outline: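 Primary human umbilical vein endothelial cells were exposed to test chemical for 24 h, then cell-surface P-selectin was quantified by ELISA. Activity was fitted bidirectionally against DMSO as negative control and baseline.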

Test [7] in a line: BSK_4H_SRB: Viability Assessment in the BioMAP Diversity Plus: 4H Assay (AID 2283027).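 For AC50: curves fitted both ways versus DMSO so AC50 may be loss or gain.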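 Note: cells exposed to compound for 24 h before staining.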 The settings on record: primary human endothelial cells (HUVEC). Put shortly: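 Human umbilical vein endothelial cells were dosed with chemical and, after 24 h, fixed with 10% TCA, stained with 0.1% sulforhodamine B, and read at 560 nm to give total protein as a cytotoxicity measure. Bidirectional fitting relative to DMSO control.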

Test [8] can be described thus: BSK_BE3C_SRB: Viability Assessment in the BioMAP Diversity Plus: BE3C Assay (AID 2283028).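 For AC50: fitted both ways so AC50 may mark signal gain or loss versus DMSO.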 The conditions noted are these: primary human bronchial epithelial cells. Put shortly: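 Human primary bronchial epithelial cells were exposed to test chemicals for 24 h. Total protein in parallel cultures was then measured by staining with 0.1% sulforhodamine B after 10% TCA fixation, with absorbance read at 560 nm. Activity was fitted bidirectionally against DMSO.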

Read-out in test [9]: Thrombomodulin, THBD (gene 7056)
Briefly: BSK_3C_Thrombomodulin: BioMAP Diversity Plus: 3C Assay for Thrombomodulin Biomarker Activity (AID 2283029). The settings on record: primary human endothelial cells (HUVEC); actives raise or lower the signal. Put shortly: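 Primary human umbilical vein endothelial cells (3C system) were exposed to chemical for 24 h, then thrombomodulin levels were measured by ELISA. Activity was fitted bidirectionally against the DMSO negative control as baseline.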

Read-out in test [10]: Urokinase-type plasminogen activator receptor (uPAR), PLAUR (gene 5329)
Briefly: BSK_4H_uPAR: BioMAP Diversity Plus: 4H Assay for Urokinase-type plasminogen activator receptor (uPAR) Biomarker Activity (AID 2283030). The settings on record: primary human endothelial cells (HUVEC); actives raise or lower the signal. In outline: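 Primary human umbilical vein endothelial cells were exposed to chemical for 24 h before cell-surface uPAR was quantified by ELISA. Activity was fitted bidirectionally against the DMSO negative control baseline.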

Read-out in test [11]: Vascular endothelial growth factor receptor 2 (Homo sapiens) (UniProt P35968)
The test is described as follows: BSK_4H_VEGFRII: BioMAP Diversity Plus: 4H Assay for Vascular endothelial growth factor receptor 2 (VEGFR2) Biomarker Activity (AID 2283031).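 For AC50: cell-surface VEGFR2 protein level quantified by ELISA.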 The conditions noted are these: primary human endothelial cells (HUVEC); actives raise or lower the signal. In outline:
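Primary human umbilical vein endothelial cells in the BioMAP 4H system were dosed with test chemical, and 24 h later VEGFRII was measured by ELISA. Activity was fitted bidirectionally against DMSO as negative control and baseline.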

Read-out in test [12]: Human Leukocyte Antigen - DR isotype (HLADR), HLA-DRA (gene 3122)
The test is described as follows: BSK_BE3C_HLADR: BioMAP Diversity Plus: BE3C Assay for Human Leukocyte Antigen - DR isotype (HLADR) Biomarker Activity (AID 2283032). The conditions noted are these: primary human bronchial epithelial cells; actives raise or lower the signal. Put shortly: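 Human primary bronchial epithelial cells in the BE3C system were exposed to chemicals for 24 h, after which HLA-DR levels were quantified by ELISA. Activity was fitted bidirectionally, gain or loss of signal, against DMSO as negative control and baseline.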

Read-out in test [13]: Vascular cell adhesion molecule 1 (VCAM1), VCAM1 (gene 7412)
The test is described as follows: BSK_4H_VCAM1: BioMAP Diversity Plus: 4H Assay for Vascular cell adhesion molecule 1 (VCAM1) Biomarker Activity (AID 2283033).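 For outcome: cell-surface VCAM-1 protein measured by ELISA.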 The conditions noted are these: primary human endothelial cells (HUVEC); actives raise or lower the signal. Put shortly: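 Primary human umbilical vein endothelial cells were exposed to chemicals for 24 h, after which VCAM-1 was quantified by ELISA. Responses were fitted bidirectionally against DMSO as negative control and activity baseline.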

Read-out in test [14]: Interferon-gamma inducible Protein 10 (IP10), CXCL10 (gene 3627)
The test is described as follows: BSK_BE3C_IP10: BioMAP Diversity Plus: BE3C Assay for Interferon-gamma inducible Protein 10 (IP10) Biomarker Activity (AID 2283034). The conditions noted are these: primary human bronchial epithelial cells; actives raise or lower the signal. Put shortly: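 Human primary bronchial epithelial cells were exposed to chemicals for 24 hours, after which IP-10 levels were measured by ELISA. Data were fitted bidirectionally against DMSO, which served as the negative control and activity baseline.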

Read-out in test [15]: Plasminogen activator inhibitor-1 (PAI1), SERPINE1 (gene 5054)
The test is described as follows: BSK_BE3C_PAI1: BioMAP Diversity Plus: BE3C Assay for Plasminogen activator inhibitor-1 (PAI1) Biomarker Activity (AID 2283037). The settings on record: primary human bronchial epithelial cells; actives raise or lower the signal. Put shortly:
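Human primary bronchial epithelial cells were exposed to chemical for 24 h, then PAI-1 was quantified by ELISA. Activity was fitted bidirectionally relative to the DMSO negative control baseline.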

Read-out in test [16]: urokinase plasminogen activator (uPA), PLAU (gene 5328)
The test is described as follows: BSK_BE3C_uPA: BioMAP Diversity Plus: BE3C Assay for urokinase plasminogen activator (uPA) Biomarker Activity (AID 2283038).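 For outcome: uPA protein level quantified by ELISA in cell cultures; uPA read one day after compound addition.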 The settings on record: primary human bronchial epithelial cells; actives raise or lower the signal. In outline:
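Human primary bronchial epithelial cells were exposed to chemical for 24 h, then uPA levels were measured by ELISA. Responses were fitted bidirectionally against DMSO as negative control and baseline. Parallel SRB staining of total protein gauged overt cytotoxicity.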

Read-out in test [17]: Urokinase-type plasminogen activator receptor (uPAR), PLAUR (gene 5329)
The test is described as follows: BSK_BE3C_uPAR: BioMAP Diversity Plus: BE3C Assay for Urokinase-type plasminogen activator receptor (uPAR) Biomarker Activity (AID 2283039).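 For outcome: cells exposed to compound for one day before measurement.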 The conditions noted are these: primary human bronchial epithelial cells; actives raise or lower the signal. Put shortly: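 Primary human bronchial epithelial cells were dosed with chemical and harvested 24 h later; uPAR was quantified by ELISA. Activity was fitted bidirectionally against DMSO as negative control and baseline.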

Read-out in test [18]: Interleukin-6 (IL6), IL6 (gene 3569)
The test is described as follows: BSK_CASM3C_IL6: BioMAP Diversity Plus: CASM3C Assay for Interleukin-6 (IL6) Biomarker Activity for (AID 2283040). The conditions noted are these: primary human coronary artery smooth muscle cells; actives raise or lower the signal.

Read-out in test [19]: Tissue plasminogen activator (tPA), PLAT (gene 5327)
The test is described as follows: BSK_BE3C_tPA: BioMAP Diversity Plus: BE3C Assay for Tissue plasminogen activator (tPA) Biomarker Activity (AID 2283041).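 Note: tPA level quantified by ELISA one day after compound addition.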 The settings on record: primary human bronchial epithelial cells; actives raise or lower the signal. Put shortly: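 Human primary bronchial epithelial cells were dosed with chemical and tPA biomarker levels measured by ELISA 24 hours later. Activity was fitted bidirectionally against DMSO as negative control and baseline.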

Chain of human Vitamin D Receptor (VDR), VDR (gene 7421) (P11473 whole entry, looked up, the tested form may be a part): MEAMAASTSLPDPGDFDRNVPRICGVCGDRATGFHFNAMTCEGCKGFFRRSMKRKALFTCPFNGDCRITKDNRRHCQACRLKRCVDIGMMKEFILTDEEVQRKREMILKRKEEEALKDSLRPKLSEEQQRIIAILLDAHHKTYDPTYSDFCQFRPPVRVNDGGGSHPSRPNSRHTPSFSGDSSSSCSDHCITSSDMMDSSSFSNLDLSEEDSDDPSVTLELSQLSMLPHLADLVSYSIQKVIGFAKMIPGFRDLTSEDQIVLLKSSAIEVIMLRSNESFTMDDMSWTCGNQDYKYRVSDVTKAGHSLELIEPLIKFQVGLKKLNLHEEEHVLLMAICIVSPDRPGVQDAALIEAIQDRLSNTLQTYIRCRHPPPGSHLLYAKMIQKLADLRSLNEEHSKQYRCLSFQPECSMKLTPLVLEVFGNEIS

On to `C=C(C)C(N)=O`, for which the outcome in [1], in test [2], in [3], in test [4], in [5] and in test [6] was inactive. In addition, the result in test [7], in test [8], in test [9], in test [10], in test [11] and in [12] was inactive. Also, the outcome in test [13], in [14], in test [15], in test [16], in test [17] and in [18] was inactive. In addition, in [19], the result was inactive.

Take `CC1(C)[C@H](C=C(Cl)Cl)[C@H]1C(=O)OCc1cccc(Oc2ccccc2)c1`: the result in test [1], in test [2], in test [3], in test [4], in [5] and in test [6] was inactive. Moreover, the outcome in [7], in test [8], in [9], in test [10], in [11] and in test [12] was inactive. Further, the result in test [13], in [14], in test [15], in test [16], in test [17] and in test [18] was inactive. In test [19], the result was inactive.

Consider `CC(C)Cc1ccc(C(C)C(=O)O)cc1` (stereo unspecified), for which the outcome in [1], in test [3], in test [4], in [5], in test [6] and in test [7] was inactive. In addition, the result in test [8], in test [9], in [10], in test [11], in test [12] and in [13] was inactive. The outcome in test [14], in [15], in test [16], in test [17] and in test [19] was inactive. Also, in [18], the concentration at half-maximal activity (AC50) (as a rule, the midpoint of the concentration-response curve, whichever way the signal moves) was 5550 nM (active).

In the case of `C=CC(=O)OCC(CO)(COC(=O)C=C)COC(=O)C=C`, the concentration at half-maximal activity (AC50) is 602 nM (active) in test [1]; 294 nM (active) in [3]; 3220 nM (active) in test [4]; 174 nM (active) in test [5]; 341 nM (active) in test [6]; 566 nM (active) in test [7]. The AC50 in [8] is 20000 nM (active); in test [10], 964 nM (active); in test [11], 661 nM (active); in test [12], 336 nM (active); in test [13] it was 302 nM (active); in [14], 818 nM (active). For the same compound, the concentration at half-maximal activity (AC50) was 631 nM (active) in [16], 2720 nM (active) in test [17] and 835 nM (active) in [18]. In addition, the result in [9], in [15] and in [19] was inactive.

For `O=C1OC2(c3ccc(O)cc3Oc3cc(O)ccc32)c2ccccc21`, the result in [1], in test [2], in test [3], in test [4], in [5] and in test [6] was inactive. In addition, the outcome in [7], in test [8], in [9], in [10], in test [11] and in test [12] was inactive. Also, the outcome in [13], in [14], in [15], in [16], in [17] and in test [18] was inactive. Besides, the outcome in test [19] was inactive.

For `CCn1cc(C(=O)O)c(=O)c2ccc(C)nc21`, the result in test [1], in [2], in test [3], in test [4], in [6] and in test [7] was inactive. The result in [8], in test [9], in test [10], in test [11], in [12] and in [13] was inactive. Further, the result in test [14], in [15], in test [16], in test [17], in test [18] and in [19] was inactive.
